Hits are enriched below; roughly 2.3% of the tested compounds scored in any of these assays.
Gli-Sufu block: Gli-Sufu pathway antagonists, primary screen, luciferase luminescence, Sufu-KO-LIGHT cells, uHTS | Sufu-KO-LIGHT fibroblasts, Gli luciferase reporter luminescence | inhibition, % at 5 µM | 340,000 tested, 0.74% active;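 active = inhibition above about 55%, limit read from the data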;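 also: 0% = DMSO-treated cells and 100% = wells with medium but no cells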
697 NFkB inh: inhibitors of PMA/ionomycin-induced NF-kB reporter, 697 cells, primary screen, B-cell NF-kB inhibitor project, cell-based, luminescence, uHTS | 697 B-cell NF-kB luciferase reporter, 16 h | 330,000 tested, 0.33% active | inhibition, % at 4 µM; in the data active = inhibition above about 35%
EBV LMP1 NFkB: EBV LMP1-driven NF-kappaB luciferase reporter inhibitors, primary screen, cell-based, luminescence, single point | LMP1-induced NF-kappaB luciferase reporter cells | inhibition, % at 12.5 µM | 350,000 tested, 0.69% active | AID 504558, 2011; in the data active = inhibition above about 41%;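 also: 0% = neutral control wells and 100% = reference inhibitor control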
MITF TRPM1 inh: inhibitors of MITF-dependent TRPM1 promoter reporter, primary screen, cell-based, SK-MEL-5, single point, luciferase | SK-MEL-5 TRPM1 promoter luciferase, 24 h | inhibition, % at 12.5 µM | 330,000 tested, 0.83% active | AID 488899, 2010;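 active = mean inhibition across replicates of 60% or more, whatever share of single replicates reaches that level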
Shn3 3UTR inh: reduction of Shn3 3'UTR firefly luciferase signal, primary screen, Schnurri-3 inhibitor project, cell-based, Clone20 osteoblasts, set 2. Clone20 osteoblast Shn3 3'UTR firefly luciferase, 24 h. inhibition, % at 12.5 µM. 360,000 tested, 0.52% active. AID 588674, 2011;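 active = mean inhibition of at least 75% with every replicate also reaching 75%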;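 also: 0% = median of neutral control wells and 100% = pilot-screen positive control compound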
Jurkat NFkB inh: inhibitors of induced NF-kB luciferase reporter, primary screen, TCR NF-kB activation inhibitor project, cell-based, luminescence, uHTS | Jurkat, PMA/ionomycin-induced NF-kB luciferase reporter | inhibition, % at 4 µM | 330,000 tested, 0.53% active | AID 435003, 2010; in the data active = inhibition above about 50%
697 NFkB conf: PMA/ionomycin-induced NF-kB reporter inhibitors, 697 retest, confirmation, B-cell NF-kB inhibitor project, cell-based, luminescence, single concentration; shares compounds with 697 NFkB inh; 697 B-cell NF-kB luciferase, 16 h; inhibition, % at 4 µM; 2,000 tested, 35% active; AID 449746, 2010; in the data active = inhibition mostly above about 28%, no sharp cut-off; inactive = mostly below about 22%
Gli antag conf: Gli-SUFU pathway antagonists, confirmation, single concentration, luciferase luminescence, Sufu-KO-LIGHT cells | shares compounds with Gli-Sufu block | Gli luciferase reporter | inhibition, % at 5 µM | 2,500 tested, 40% active | AID 602428, 2012;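 active = mean inhibition at 5 µM reaching about 45%, limit read from the data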;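 also: plate controls were DMSO-treated cells for no effect and wells lacking cells for full effect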
SufuKO cytotox: cytotoxicity in Sufu-KO-LIGHT cells, confirmation, cytotoxicity control for Gli-SUFU antagonist project, cell-based, ATP luminescence, single concentration. AID 651994, 2013. 2,500 tested, 32% active. shares compounds with Gli-Sufu block. cytotoxicity, % at 5 µM;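 active = mean cytotoxicity at 5 µM above about 25%, limit read from the data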;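 also: cells exposed to compound overnight for roughly 16 to 18 hours; plate controls were DMSO wells with cells for no effect and medium without cells for full effect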
Wnt3a counter: Wnt3a reporter signal inhibition, confirmation, counter-screen for Gli-SUFU antagonist project, Wnt-LIGHT cells, luminescence, single concentration | Wnt3a-driven luciferase reporter | shares compounds with Gli-Sufu block | 2,500 tested, 20% active | inhibition, % at 6.25 µM | AID 651995, 2013;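 active = mean inhibition above about 25%, limit read from the data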
Numbers without * were called inactive; u = inconclusive; x = not tested or not shown.

SMILES | Gli-Sufu block | 697 NFkB inh | EBV LMP1 NFkB | MITF TRPM1 inh | Shn3 3UTR inh | Jurkat NFkB inh | Gli antag conf | SufuKO cytotox | Wnt3a counter | others
Fc1ccc(C(OCCN2CCCC2)c2ccc(F)cc2)cc1 | 12 | -5 | u | -13 | 5 | 2 | x | x | x
CCN(CC)C1=NC(=[N+](CC)CC)c2ccccc21 | 79* | -11 | 14 | 52 | 70 | 25 | 80* | 27* | 39*
COc1ccc(-n2nnnc2C(c2cccc(OC)c2OC)N2CCC(n3c(=O)[nH]c4ccccc43)CC2)cc1 (centres undefined) | x | x | x | x | 18 | x | x | x | x
Cn1c(NN=O)nc2ccccc21 | 83* | -2 | 5 | 42 | 90* | 21 | 37 | 23 | 12
CCCCCc1nc2c(c(=O)c3ccccc3n2C)c(=O)n1C1CCCCCC1 | 52 | 7 | 1 | 8 | 90* | 9 | 36 | 24 | -7
C=CCOC(=O)N1Cc2ccccc2-n2nncc2C1 | x | x | -1 | x | -6 | x | x | x | x
COc1ccc(C[C@@H]2c3cc(O)c(OC)cc3CCN2C)cc1O | 4 | -6 | -3 | -19 | 1 | -8 | x | x | x
COc1ccccc1CN1CCN(C(=O)COc2cccc(C)c2)CC1 | 94* | -39 | 0 | -5 | 6 | -7 | 10 | 27* | -37
CCCC(=O)c1cc(CP(=O)(OCC)OCC)oc1C | -1 | 1 | x | x | -1 | -28 | x | x | x
Cc1ccc(OC(=O)N(C)C[C@@H]2OCc3cnnn3CCCC(=O)N([C@H](C)CO)C[C@H]2C)cc1 | x | x | -3 | x | 6 | x | x | x | x
COC(=O)COc1ccc(/C=C2\C(=O)NC(=S)N(c3ccc(C)cc3)C2=O)cc1OC | 11 | 12 | -12 | -14 | -7 | 4 | x | x | x
CC1C(OC(=O)CCC(=O)NC(C)(C)CO)O[C@H]2OC3(C)CC[C@H]4[C@H](C)CCC1C24OO3 (some centres undefined) | 85* | 0 | -84 | 41 | 84 | 1 | 86* | -2 | 25
Nc1ccc(CCN2CCCC2)cc1 | 5 | 0 | -2 | -1 | -20 | -4 | x | x | x
O=C(c1cc(S(=O)(=O)N2CCC3(CC2)OCCO3)ccc1F)N1CCC2(CC1)OCCO2 | -17 | -11 | 1 | 3 | 17 | 13 | x | x | x
CC(C)CC(NC(=O)CCCNC(=O)CCC(=O)OC1O[C@H]2OC3(C)CC[C@H]4[C@H](C)CCC(C1C)C24OO3)C(=O)O (some centres undefined) | 85* | 8 | -34 | 45 | 83 | -21 | 78* | -8 | 15
O=[N+]([O-])NC1=NCN(Cc2ccco2)CN1Cc1ccco1 | 91* | 14 | 1 | 0 | 16 | -9 | 14 | 16 | -8
Cc1cccc(N2C(=O)NC(=O)/C(=C\c3cc(C)n(-c4sc5c(c4C#N)CCCC5)c3C)C2=O)c1C | 58* | 1 | 4 | 10 | 9 | -2 | 50* | 34* | -31
CC(=O)c1cn(CCCOc2ccccc2)c2ccccc12 | 50 | -23 | 9 | -11 | 47 | 10 | 19 | 7 | -8
C[n+]1c(-c2ccccc2)cc(-c2ccc(Cl)cc2)cc1-c1ccccc1 | 20 | -24 | 1 | 44 | 9 | 7 | x | x | x
CC(=NCCCN1CCOCC1)c1c(O)[nH]c(=O)[nH]c1=O | 4 | 31 | -1 | 9 | 13 | 3 | x | x | x
O=C(Nc1cccc(C(F)(F)F)c1)c1cccn(Cc2ccc3c(c2)OC(F)(F)O3)c1=O | 7 | 8 | 3 | -2 | 70 | 1 | x | x | x
CCOP(=O)(OCC)C1(O)C(=O)Nc2ccccc21 (centres undefined) | -10 | 3 | -10 | 13 | 1 | 7 | x | x | x
Cc1cccc(-n2c(/C=C/c3ccc([N+](=O)[O-])o3)nc3ccccc3c2=O)c1 | 72* | -29 | 84* | 86* | -47 | 25 | 63* | 31* | 22
Cn1c(=O)cc(OCC(=O)N2CCC3(CC2)OCCO3)c2ccccc21 | 9 | 42* | 13 | 7 | 7 | 15 | x | x | x | 697 NFkB conf=40*
CC(=NCC1CCCO1)c1c(O)n(C)c(=O)n(C)c1=O (centres undefined) | 5 | -6 | 4 | 5 | -3 | 7 | x | x | x
SMILES | Gli-Sufu block | 697 NFkB inh | EBV LMP1 NFkB | MITF TRPM1 inh | Shn3 3UTR inh | Jurkat NFkB inh | Gli antag conf | SufuKO cytotox | Wnt3a counter | others
CC[N+](CC)(CC#CCO)CC#Cc1ccccc1 | -2 | -7 | 3 | 6 | -8 | -1 | x | x | x
CCC(CO)(C(=O)OC1C[N+]2(C)CCC1CC2)c1ccccc1 (centres undefined) | 3 | 0 | -3 | 5 | 6 | -1 | x | x | x
N#CCCn1cc(C(=O)Nc2ccc(F)cc2)c(-c2ccccc2)n1 | 51 | 11 | 5 | -23 | 6 | 8 | 31 | 2 | 2
O=c1c2ccccc2[nH]c(=S)n1-c1ccc(Br)cc1 | -6 | -9 | 4 | 5 | 17 | -12 | x | x | x
Cc1cc(/C=C2\C(=O)NC(=O)N(C)C2=O)c(C)n1-c1ccc2c(c1)OCO2 | 69* | 7 | -6 | -1 | -5 | 17 | 23 | -1 | -20
CCOP(=O)(Cc1cc(C(C)=O)c(C)o1)OCC | 68* | 19 | 3 | 5 | 1 | 2 | 11 | 5 | -6
Cc1ccc(-n2c(O)c(C=NCCCn3ccnc3)c(=O)[nH]c2=O)cc1 | 10 | -4 | -1 | 3 | -18 | 9 | x | x | x
CC1CCCC(C2(O)C(=O)Nc3ccccc32)C1=O (centres undefined) | 96* | -6 | -1 | 18 | 5 | -4 | 31 | 15 | 10
O=[N+]([O-])c1cc2c(cc1CNCCc1ccc3c(c1)OCO3)OCO2 | 1 | 1 | -6 | 4 | -14 | -1 | x | x | x
COc1c(O)cc2c(c1OC)-c1ccc(SC)c(=O)cc1C(NC(C)=O)CC2 (centres undefined) | 67* | x | 1 | 35 | -9 | x | 62* | 62* | -7

Compound activity as filed in PubChem BioAssay.
